The values below come from the supplement of paper PMC12636033.

± gives the standard deviation of the averaged measurements. In all, about 33,000 sequences were measured (“E-score (rank enrichment, -0.5 to 0.5)”: median about -0.0075, highest 2% from about 0.23 on). The full list was thinned out, with the highest values kept by preference.

The experiment deals with WT Max(13-93) synthetic (M65Nle). As to the kind of experiment: PBM 8-mer E-score (E-score (rank enrichment, -0.5 to 0.5)); higher = stronger preferential binding. The method, then: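 Protein binding microarray (universal PBM chip covering all 10-mers in fixed probe flanks) with chemically synthesized human Max(13-93) bHLH-LZ analogs (not full-length Max) bearing noncanonical residues (hArg, Tha, Aib, Nle at 65) and aromatic Cys staples. Read-out per 8-mer (and its reverse complement): E-score (rank-based enrichment, -0.5 to 0.5) and Z-score of median probe intensity.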
For GGACATCC, the “PBM 8-mer E-score” value is -0.188 ± 0.068.
With ATCCACAT the figure was 0.287 ± 0.022.
Then ATTAACAC, with 0.247 ± 0.019; and ATGTGATA, with 0.259 ± 0.018; and CATCTCAA, with 0.104 ± 0.017.
With AAAACATA the figure was 0.0863 ± 0.034.
Turning to AACGTGAG, the “PBM 8-mer E-score” value worked out at 0.132 ± 0.048.
Then ATAACCGA, with -0.0219 ± 0.011; and ACACGCAT, with 0.159 ± 0.043.
Then CTAAAGCA, with 0.0761 ± 0.037; and ACACAGAC, with 0.00286 ± 0.095; and ACTCTGAA, with -0.0606 ± 0.013.
With CCCCTATC the figure was -0.00604 ± 0.055.
In the case of ACGTGAAA, the “PBM 8-mer E-score” value was 0.279 ± 0.041.
As for GATAACCA, the “PBM 8-mer E-score” value was 0.24 ± 0.037.
For the sequence AGGCACAC, the “PBM 8-mer E-score” value came out at -0.00413 ± 0.014.
With GAGAAAAC the figure was -0.0792 ± 0.0078.
With CTTTGTTC, the “PBM 8-mer E-score” value is 0.0437 ± 0.024.
With ATACAAAA the figure was 0.265 ± 0.02; with AATAATGT, 0.173 ± 0.097.
With GCGTCTCA the figure was -0.13 ± 0.025; with GGATGGAC, 0.106 ± 0.062; with ACTGTGTG, 0.0422 ± 0.088.
Regarding GTGTCCGA, the “PBM 8-mer E-score” value was found to be -0.00187 ± 0.12.
With ACGGGGAG the figure was 0.0661 ± 0.065; with ATTTTCAC, -0.017 ± 0.0034; with AGTTATTG, 0.127 ± 0.066.
With ATTCGATA the figure was 0.0933 ± 0.11.
With CATGTTTA the figure was 0.302 ± 0.07; with AATCATGA, 0.134 ± 0.038; with GGTGTTTA, -0.0165 ± 0.02.
In the case of GAAGCCCA, the “PBM 8-mer E-score” value was found to be -0.0819 ± 0.0058.
Then CCCCTCCG, with 0.044 ± 0.086; and ACCTAATG, with 0.00028 ± 0.0032.
With ATATGTAC the figure was 0.0738 ± 0.0056; with GAATAACA, 0.242 ± 0.094; with CATTAGAA, 0.0359 ± 0.086.
Consider TGTGCACA, for which the “PBM 8-mer E-score” value was 0.132 ± 0.071.
Then GATGGCAA, with 0.158 ± 0.091.
With ATCAACAA the figure was 0.15 ± 0.12; with GAAGGTAC, -0.096 ± 0.22.
Then GTAAAACA, with 0.142 ± 0.14; and AGTAGACC, with -0.143 ± 0.07.
Regarding ACCTGTCT, the “PBM 8-mer E-score” value was 0.0145 ± 0.064.
With ATAGACAA the figure was 0.1094 ± 0.00018; with ACCCTTAC, 0.0907 ± 0.047; with CTTTCCTA, 0.0286 ± 0.077.
With ATGCAACA the figure was 0.229 ± 0.099.
Turning to GATGCGTA, the “PBM 8-mer E-score” value is 0.0564 ± 0.052.
With TACATACA the figure was 0.275 ± 0.015.
On to TATTATAA, for which the “PBM 8-mer E-score” value amounted to 0.291 ± 0.094.
With GTATAAAC the figure was 0.097 ± 0.035.
With ATGTATTA the figure was 0.225 ± 0.086.
Then AGGAGCAT, with 0.00459 ± 0.16.
Regarding ATATTATG, the “PBM 8-mer E-score” value stood at 0.242 ± 0.0093.
CTAACACA: the “PBM 8-mer E-score” value was 0.121 ± 0.13.
Regarding ATTACATA, the “PBM 8-mer E-score” value came to 0.24 ± 0.039.
Then GTATTATA, with 0.251 ± 0.046.
Then TATTAATA, with 0.19 ± 0.021.
With CCCTACGG the figure was -0.21 ± 0.015; with CTAATATA, 0.203 ± 0.012.
ATAAATAA: the “PBM 8-mer E-score” value came out at 0.157 ± 0.031.
With AACGCAGT the figure was -0.173 ± 0.062; with CCCGGAGC, -0.218 ± 0.06; with GCGTGACC, 0.075 ± 0.14.
Then CCCCTCCA, with 0.186 ± 0.16; and ATGCAACC, with 0.244 ± 0.066; and ATCGCTCC, with -0.0658 ± 0.15.
As for GTGCACAA, the “PBM 8-mer E-score” value is -0.0677 ± 0.047.
Then TGTATTAA, with 0.173 ± 0.026; and AAGAGTAA, with 0.0887 ± 0.095; and ACACACGT, with 0.295 ± 0.028.
With ATAACACC the figure was 0.106 ± 0.076; with ATGCACGA, 0.172 ± 0.088; with ACAAACAA, 0.112 ± 0.0055.
With CATAACAC the figure was 0.236 ± 0.016; with CTTGCTCC, -0.0612 ± 0.0067; with ACGTGCGC, 0.279 ± 0.03.
In the case of AGAGGCTC, the “PBM 8-mer E-score” value amounted to -0.129 ± 0.083.
With ATCATGAG, the “PBM 8-mer E-score” value came to 0.058 ± 0.031.
Turning to ATGCACAC, the “PBM 8-mer E-score” value was found to be 0.239 ± 0.079.
With GCGTGGAA the figure was 0.179 ± 0.049; with GATAATGA, 0.125 ± 0.072; with ACACATAA, 0.214 ± 0.066.
Then AAAACGTC, with 0.0934 ± 0.022; and AGCGGAGG, with -0.124 ± 0.11; and ACGCCAAC, with -0.125 ± 0.04.
With CAGCGTAG the figure was 0.0168 ± 0.0028.
